# Laboratory results as given in PubChem BioAssay.
# Activity calls are given as the source filed them.
# Assays:
# [1] = compounds binding Alexa647 anti-His antibody – biochemical, small-molecule microarray, 635 nm fluorescence, artefact control for SMM control protein annotation, primary screen (AID 1128); conditions: higher = more signal;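 note: score merges feature fluorescence with signal-to-noise for each printed compound spot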
# [2] = system: Human papillomavirus type 1a E7 protein (residues 1-88); experiment: HPV1a E7 small-molecule binders, primary screen, biochemical, small-molecule microarray, residues 1-88, 635 nm (AID 1129); conditions: small-molecule microarray binding, fluorescence 635 nm; higher = more signal
# [3] = biological target: Focal adhesion kinase 1 (Homo sapiens) (UniProt Q05397); experiment: PTK2 protein binding on printed compound slides – biochemical, small-molecule microarray, 635/667 nm fluorescence, BSA, DTT, primary screen (AID 1130); conditions: 635 nm fluorescence, higher = more signal;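 note: composite of spot emission at 667 nm and signal to noise over triplicate slides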
# [4] = system: Fibrinogen (Alexa647-labelled); experiment: Alexa647-fibrinogen binding to printed small molecules – biochemical, small-molecule microarray, 635/667 nm fluorescence, artefact control for SMM control-protein annotation, profiling panel (AID 1131); conditions: fibrinogen-A647 binding fluorescence, higher = more signal;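 note: z-score merges 667 nm fluorescence with per-spot signal-to-noise over triplicate slides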
# [5] = biological target: Follistatin (Homo sapiens) (UniProt P19883); experiment: FST protein binding to printed compounds – biochemical, small-molecule microarray, 635/667 nm fluorescence, primary screen (AID 1132); conditions: 635 nm fluorescence, higher = more signal
# [6] = biological target: Fibroblast growth factor 2 (Homo sapiens) (UniProt P09038); experiment: basic fibroblast growth factor binding to printed compounds – biochemical, small-molecule microarray, 635/667 nm fluorescence, primary screen (AID 1133); conditions: FGF2, fluorescence 635/667, higher = more signal
# [7] = JC-1 mitochondrial potential readout, lung cancer cells – cell-based, A549, JC-1 fluorescence, basal, 24 h, 100 nL, profiling panel (AID 1138); conditions: higher = more signal;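 note: A549 lung adenocarcinoma cells under basal conditions with no added stimulus; test concentration not given here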
# Lefty1 = Lefty1 protein binding to printed compounds – biochemical, small-molecule microarray, 635/667 nm fluorescence, primary screen (AID 1139); conditions: fluorescence 635/667, higher = more signal
# [8] = system: wheat germ agglutinin (Triticum aestivum), Alexa647-labelled; experiment: Alexa647-WGA lectin binding to printed small molecules – biochemical, small-molecule microarray, 635/667 nm fluorescence, artefact control for SMM control-protein annotation, profiling panel (AID 1140); conditions: WGA-A647 binding, 635 nm fluorescence, higher = more signal;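 note: score merges 667 nm feature emission with signal to noise over triplicate slides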
# [9] = biological target: Luciferin 4-monooxygenase (Photinus pyralis) (UniProt P08659); experiment: inhibition of purified Photinus pyralis luciferase – biochemical, luminescence, purified enzyme, 2006 set, primary screen (AID 1141); conditions: purified firefly luciferase, SteadyGlo luminescence, 30 min; higher = more signal, called active from +8 up or from −8 down;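 note: cell-free assay with purified firefly luciferase at 100 ng per well in PBS; test concentration not given here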
# Sequence of Luciferin 4-monooxygenase (Photinus pyralis) (P08659 whole entry, looked up): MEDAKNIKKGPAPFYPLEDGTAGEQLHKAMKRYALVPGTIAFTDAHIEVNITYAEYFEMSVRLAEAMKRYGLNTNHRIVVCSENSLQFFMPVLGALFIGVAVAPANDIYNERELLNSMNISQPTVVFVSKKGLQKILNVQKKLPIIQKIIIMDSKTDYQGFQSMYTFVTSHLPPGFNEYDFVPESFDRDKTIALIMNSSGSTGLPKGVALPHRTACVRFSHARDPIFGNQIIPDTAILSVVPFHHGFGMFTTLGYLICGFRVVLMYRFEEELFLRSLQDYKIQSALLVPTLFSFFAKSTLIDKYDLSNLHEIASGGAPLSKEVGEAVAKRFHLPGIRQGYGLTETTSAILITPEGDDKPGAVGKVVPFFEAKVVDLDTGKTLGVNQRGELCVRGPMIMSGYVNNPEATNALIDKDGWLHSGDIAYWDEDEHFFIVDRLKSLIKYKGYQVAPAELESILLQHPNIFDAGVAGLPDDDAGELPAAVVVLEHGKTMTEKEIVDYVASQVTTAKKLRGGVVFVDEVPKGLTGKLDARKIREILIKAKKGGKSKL
# Sequence of Focal adhesion kinase 1 (Homo sapiens) (Q05397 whole entry, looked up): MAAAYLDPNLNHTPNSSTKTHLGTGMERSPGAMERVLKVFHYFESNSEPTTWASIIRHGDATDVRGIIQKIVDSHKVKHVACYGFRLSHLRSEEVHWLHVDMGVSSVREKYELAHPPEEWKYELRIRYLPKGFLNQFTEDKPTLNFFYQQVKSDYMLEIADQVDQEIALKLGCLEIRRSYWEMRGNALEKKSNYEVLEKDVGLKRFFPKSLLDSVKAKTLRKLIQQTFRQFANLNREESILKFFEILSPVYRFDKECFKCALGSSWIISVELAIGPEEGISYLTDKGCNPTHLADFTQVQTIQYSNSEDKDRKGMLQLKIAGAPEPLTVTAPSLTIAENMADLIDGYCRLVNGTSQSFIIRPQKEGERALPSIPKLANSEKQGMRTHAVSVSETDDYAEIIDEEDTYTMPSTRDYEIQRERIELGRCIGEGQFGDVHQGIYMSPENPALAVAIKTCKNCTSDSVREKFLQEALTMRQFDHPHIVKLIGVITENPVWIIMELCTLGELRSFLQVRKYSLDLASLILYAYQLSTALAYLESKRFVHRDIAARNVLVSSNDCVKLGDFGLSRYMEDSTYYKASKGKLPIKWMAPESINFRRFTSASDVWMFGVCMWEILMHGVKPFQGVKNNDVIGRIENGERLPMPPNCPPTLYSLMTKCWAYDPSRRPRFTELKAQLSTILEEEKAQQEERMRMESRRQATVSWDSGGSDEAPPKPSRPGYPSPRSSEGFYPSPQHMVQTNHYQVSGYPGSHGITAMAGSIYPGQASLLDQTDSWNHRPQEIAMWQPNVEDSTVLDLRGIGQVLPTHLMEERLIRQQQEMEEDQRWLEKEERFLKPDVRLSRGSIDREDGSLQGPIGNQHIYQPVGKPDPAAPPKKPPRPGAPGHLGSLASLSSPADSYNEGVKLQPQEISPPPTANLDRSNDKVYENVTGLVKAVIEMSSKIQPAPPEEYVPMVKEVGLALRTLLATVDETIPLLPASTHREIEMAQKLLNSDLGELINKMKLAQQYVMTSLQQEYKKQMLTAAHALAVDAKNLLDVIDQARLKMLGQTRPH
# Sequence of Fibroblast growth factor 2 (Homo sapiens) (P09038 whole entry, looked up): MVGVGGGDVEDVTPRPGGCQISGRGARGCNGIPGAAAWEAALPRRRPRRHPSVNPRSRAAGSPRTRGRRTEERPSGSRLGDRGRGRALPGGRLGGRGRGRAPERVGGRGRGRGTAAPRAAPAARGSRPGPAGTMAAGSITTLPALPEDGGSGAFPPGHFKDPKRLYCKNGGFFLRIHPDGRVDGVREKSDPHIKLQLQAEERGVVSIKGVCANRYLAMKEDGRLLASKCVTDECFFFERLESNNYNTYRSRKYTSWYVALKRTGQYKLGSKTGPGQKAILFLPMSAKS
# Sequence of Follistatin (Homo sapiens) (P19883 whole entry, looked up): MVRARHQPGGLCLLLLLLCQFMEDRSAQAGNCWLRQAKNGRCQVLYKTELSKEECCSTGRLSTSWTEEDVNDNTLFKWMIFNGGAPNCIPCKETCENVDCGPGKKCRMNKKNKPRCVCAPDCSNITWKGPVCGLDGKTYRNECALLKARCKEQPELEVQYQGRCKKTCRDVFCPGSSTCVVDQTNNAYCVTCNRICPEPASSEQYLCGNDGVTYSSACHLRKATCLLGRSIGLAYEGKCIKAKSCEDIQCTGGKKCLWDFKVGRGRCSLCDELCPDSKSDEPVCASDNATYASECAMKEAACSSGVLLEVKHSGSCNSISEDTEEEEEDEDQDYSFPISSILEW
Compound,composite z-score [1],composite z-score [2],composite z-score [3],composite z-score [4],composite z-score [5],composite z-score [6],z-score [7],composite z-score (Lefty1),composite z-score [8],z-score [9]
Cc1ccc(S[C@]2(C(=O)NC(C)C)CC(=O)N(Cc3cc(C(F)(F)F)cc(C(F)(F)F)c3)[C@@H]2c2ccc(CO)cc2I)cc1,2.87,-0.335,0.481,-0.306,0.623,0.384,0.598,-0.919,0.445,0.819 (inactive)
COC(=O)[C@@]1(Cc2ccc(OC)cc2)[C@H]2c3cc(C(=O)N(C)C)n(Cc4ccc(C)c(F)c4F)c3C[C@H]2CN1C(=O)c1ccccc1,0.158,0.713,0.0211,0.746,-0.266,-0.869,0.0287,-0.826,0.546,2.24 (inactive)
O=C1C2C=CC(C(O)C#Cc3ccccc3)N(Nc3ccccc3)C2C(=O)N1c1ccccc1 (stereo not given),1.1,0.356,0.0485,0.941,0.108,-0.0859,-0.136,-0.67,1.23,-0.934 (inactive)
CCCC[C@H]1OB(O)C[C@H]2C1=C(COC)C[C@H]1C(=O)N(Cc3ccccc3)C(=O)[C@H]12,-0.438,0.422,0.112,0.575,0.935,1.18,1.03,0.499,0.552,-1.22 (inactive)
C=CC[C@]1(C(=O)NCC(O)CO)N=C(c2ccc(OCCCO)cc2)O[C@H]1c1ccccc1 (stereo not given in full),0.307,0.904,0.12,0.106,-0.307,-0.651,0.985,-1.51,0.587,-0.428 (inactive)
CN1C(=O)C2C=CC(C(O)c3ccc(N(C)C)cc3)N(Nc3ccc([N+](=O)[O-])cc3[N+](=O)[O-])C2C1=O (stereo not given),1.54,1.23,0.171,1.01,1.26,-0.0151,0.469,-0.375,1.24,-1.2 (inactive)
CCC#CCN(Cc1ccccc1Br)[C@H](/C=C/c1ccccc1)[C@@H](O)Cc1ccccc1,0.017,-0.518,-0.0168,-0.58,-0.886,-1.48,-0.565,-0.978,-0.518,-0.686 (inactive)
CCCC=C(CCC)[C@@H](NS(=O)(=O)c1cccc(C(F)(F)F)c1)c1ccc(C(=O)OC)cc1,0.54,0.4,-0.209,0.436,0.572,0.319,0.622,0.0304,0.295,2.82 (inactive)
Cc1ccc(N2C(=O)c3ccccc3[C@](C)(C(=O)O)[C@@H]2c2ccc(CO)cc2)nc1,-0.763,-0.914,-0.594,-0.912,-1.04,-1.12,1.08,-1.28,-0.576,-1.46 (inactive)
O=C/C=C/c1ccc(/C=C/c2ccccc2)cc1,1.52,-0.483,-0.313,-1.86,0.828,0.168,1.39,-0.134,0.633,-3.83 (inactive)
COc1cc2c(cc1OC)CN(C(=O)[C@H]1[C@@H]3C(=O)O[C@@H](c4ccccc4)[C@@H](c4ccccc4)N3[C@@H](c3ccc(O)cc3)[C@]13C(=O)Nc1ccc(C#CC4(O)CCCCCC4)cc13)CC2,1.5,1.23,1.02,0.86,1.28,1.71,-1.23,0.59,1.31,-0.409 (inactive)
CC(c1ccccc1)C(O)C1C=CC2C(=O)N(C)C(=O)C2N1N(c1ccccc1)c1ccccc1 (stereo not given),0.69,0.919,0.467,0.948,-0.19,-0.377,0.755,-0.617,1.18,-0.273 (inactive)
C[C@@H]1CC[C@H]2C(=O)N3[C@@H](CC[C@@H](C)[C@@H]3c3cccc(N4CCOCC4)c3)C(=O)N2[C@H]1c1cccc(Br)c1,1.52,1.04,-0.0269,0.783,1.12,0.555,2.96,1.15,1.04,-1.13 (inactive)
O=C(NCC(O)CO)[C@]1(Cc2ccccc2)N=C(c2ccc(OCCCO)cc2)O[C@@H]1c1ccccc1 (stereo not given in full),0.713,0.98,0.774,0.601,0.585,-0.836,0.571,-1.42,1.27,-1.37 (inactive)
C[N+](C)(C)CCCCNC(=O)[C@@H]1C[C@@H]2C(=O)N3CCC[C@H]3C(=O)N2[C@@H]1c1cccc(OCCO)c1,2.72,0.143,0.275,-0.181,1.39,1.73,-0.0151,0.859,-0.392,-1.23 (inactive)
COC(=O)C1=CC(c2ccc(CO)cc2)=CC(c2cccs2)N(Cc2cccc(OC(F)(F)F)c2)C=C1C(=O)OC (stereo not given),2.15,1.23,0.409,0.97,0.289,-0.316,1.49,0.0703,1.4,-0.926 (inactive)
CC(C)(C)OC(=O)CC[C@@]1(C(=O)NCc2ccccc2)N=C(c2ccc(OCCCO)cc2)O[C@@H]1c1ccccc1,2.76,1.25,1.18,0.966,1.16,0.244,0.614,0.353,1.53,-1.54 (inactive)

Compound,composite z-score [1],composite z-score [2],composite z-score [3],composite z-score [4],composite z-score [5],composite z-score [6],z-score [7],composite z-score (Lefty1),composite z-score [8],z-score [9]
Cc1ccc(N2C(=O)c3ccccc3[C@@H](C(=O)NCc3ccccc3)[C@@H]2c2ccc(CO)cc2)nc1,-0.841,-1.26,-0.289,-1.15,1.33,0.0049,1.35,-0.114,-1.19,-0.635 (inactive)
CCCC=C(CCC)[C@@H](NS(=O)(=O)c1ccc(C(F)(F)F)cc1)c1ccc(-c2ccccc2)cc1,0.826,1.23,0.998,0.694,1.26,-0.0729,1.89,0.565,1.2,2.63 (inactive)
COCCOC(=O)N1C(=O)[C@@]2(c3cc(C#CCNC(N)=O)ccc31)[C@H](c1ccccc1OCCO)N1[C@H](c3ccccc3)[C@H](c3ccccc3)OC(=O)[C@H]1[C@@H]2C(=O)NC[C@H](O)c1ccccc1,1.06,1.2,0.499,0.943,1.28,0.472,-1.31,0.688,0.832,0.311 (inactive)
O=C1C2C=CC(C(O)Cc3ccccc3)N(Nc3ccc([N+](=O)[O-])cc3)C2C(=O)N1c1ccccc1 (stereo not given),1.46,1.01,0.331,0.405,0.252,-0.165,-0.75,-0.0551,0.245,1.36 (inactive)
CN1C2C=C(c3ccc(CO)cc3)C(C3C(=O)N(C(N)=O)C(=O)C32)C1c1cccs1 (stereo not given),-0.734,-0.343,-0.0644,-0.25,-0.513,-0.676,1.38,0.358,-0.543,-1.49 (inactive)
COC(=O)[C@@]1(Cc2ccccc2CN=[N+]=[N-])N=C(c2ccc(OCCCO)cc2)O[C@H]1c1ccccc1N=[N+]=[N-],-0.0307,0.339,1.96,0.694,0.832,0.0085,-0.403,0.79,0.727,-10.1 (active)
C=C(CCCC)/C(=C/C[C@H](OC(=O)c1ccncc1)c1cccc(OCCO)c1)c1cc(C(=O)OC)ccc1OC,1.06,0.492,-0.0622,0.723,0.852,1.59,0.397,1.17,0.311,0.34 (inactive)
COC(=O)C[C@H]1O[C@]2(C(=O)N(C)c3ccccc32)[C@@H](C)[C@@H]1[Si](C)(C)c1ccc(OC)cc1,0.284,0.824,0.0035,0.728,0.328,0.792,0.569,1.33,0.332,-0.274 (inactive)
COCCOC(=O)N1C(=O)[C@@]2(c3cc(C#CC4=CCCCC4)ccc31)[C@H](c1ccc(O)cc1)N1[C@H](c3ccccc3)[C@H](c3ccccc3)OC(=O)[C@H]1[C@@H]2C(=O)N1CCCCCCC1,0.31,1.15,1.45,0.694,1.23,1.22,1.99,1.12,0.576,-1.72 (inactive)
COC(=O)C1=CC(c2ccc(CO)cc2)=CC(C2CC2)N(Cc2sc3ccccc3c2Cl)C=C1C(=O)OC (stereo not given),3.42,1.19,1.46,0.896,0.851,0.3,2.04,0.573,1.49,-1.55 (inactive)
COCCCNC(=O)[C@@]1(Sc2ccc(C)cc2)CC(=O)N(Cc2cc(C(F)(F)F)cc(C(F)(F)F)c2)[C@@H]1c1ccc(CO)cc1I,-0.21,-1.1,0.144,-1.86,-0.993,-0.511,0.915,-1.66,-1.1,-0.503 (inactive)
CCOC(=O)C1=CC[C@@H](c2ccc(-c3ccc(OCc4ccccc4)cc3)c(OC)c2)N(S(=O)(=O)c2ccc(C)cc2)[C@H]1c1ccccc1,1.07,1.2,-0.0822,0.978,1.2,0.275,1.63,0.329,1.05,-3.26 (inactive)
COCCOC(=O)N1C(=O)[C@@]2(c3cc(C#CCC(C(=O)OC)C(=O)OC)ccc31)[C@H](c1ccccc1OCCO)N1[C@H](c3ccccc3)[C@H](c3ccccc3)OC(=O)[C@H]1[C@@H]2C(=O)N1CCCCCCC1,1.75,1.18,0.384,0.744,1.51,1.05,-0.729,1.55,0.529,0.406 (inactive)
N#Cc1ccc(NN2C(C(O)CCc3ccccc3)C=CC3C(=O)N(c4ccccc4)C(=O)C32)cc1 (stereo not given),1.31,1.08,0.945,0.846,0.353,-0.431,-0.3,-0.85,1.34,-0.98 (inactive)
COc1cc2c(cc1OC)CN(C(=O)[C@H]1[C@@H]3C(=O)O[C@@H](c4ccccc4)[C@@H](c4ccccc4)N3[C@@H](c3ccccc3OCCO)[C@]13C(=O)Nc1ccc(C#CC4(O)CCCCCC4)cc13)CC2,2.85,1.21,-0.0047,0.922,1.37,1.27,-0.627,0.971,1.08,-1.02 (inactive)
C=C(CCCC)/C(=C/C[C@@H](OC(=O)c1ccncc1)c1cccc(OCCO)c1)c1cc(C(=O)OC)ccc1OC,0.541,1.17,0.0708,0.939,1.12,0.627,4.97,0.959,1.09,-2.22 (inactive)
